# Assay outcomes (PubChem BioAssay)
# Methyltransferases: Primary Screen for Target Class Profiling of Small Molecule Inhibitors of Methyltransferases | purified enzyme, MTase-Glo SAH luminescence; stronger effect = lower value | calls only at 40 µM | actives 3.9% (n = 25,000); call rule not given here
#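 Each enzyme was reacted with SAM and its substrate, with compounds tested once at 40 uM; SAH formed was read by MTase-Glo luminescence.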
# Calls only; n = inactive; + = active, no number. Shown is part of a subset that was picked to be rich in hits.
SMILES,Methyltransferases
CCc1ccc(N2C(=O)c3cc4ccccc4n3CC2(C)C(=O)NCCC(C)C)cc1 (configuration not stated),n
CC(C)Cn1c(=O)c2ccccc2n2c(SCc3ccccc3Cl)nnc12,n
COc1cc(C(=O)O)ccc1OC1OC(CO)C(O)C(O)C1O (configuration not stated),n
CCOC(=O)c1cc2n(n1)CC(C)(C(=O)NC1CCCCC1)N(c1ccc(C)c(F)c1)C2=O (configuration not stated),n
Fc1ccccc1-c1noc(NCCc2ccc(Cl)cc2)n1,n
COc1ccc(NC(=O)Cn2c(=O)oc3cc(S(=O)(=O)N4CCCC4)ccc32)cc1,n
COc1ccc(C(=O)Nc2cnc(-c3ccc(Cl)cc3)nc2)cc1,n
CCN1CCN(Cc2ccc(Nc3ncc(F)c(-c4cc(F)c5nc(C)n(C(C)C)c5c4)n3)nc2)CC1,+
CC1CCC(NC(=O)CCCc2nnc3n4nc(-c5ccccc5)nc4c4ccccc4n23)CC1 (configuration not stated),n
Cc1cc2c(cc3n2CC(C)(C(=O)NC2CCCCCC2)N(c2cccc(Cl)c2)C3=O)o1 (configuration not stated),n
CC(C)(O)C(=O)N1CCN(c2ccc(C(F)(F)F)c(C3=C(c4c[nH]c5ccccc45)C(=O)NC3=O)c2)CC1,+
CC1CCN(S(=O)(=O)c2ccc3c(ccn3CC(=O)NCc3ccc(F)cc3)c2)CC1,n
CCOc1ccc(-c2ccc(Cn3c(CC(C)(C)C(=O)O)c(SC(C)(C)C)c4cc(OCc5ccc(C)cn5)ccc43)cc2)cn1,+
CC1(CO)CC(O)C2(C)CCC3(C)C(=CCC4C5(C=O)CCC(OC6OC(C(=O)O)C(O)C(O)C6OC6OC(C(=O)O)C(O)C(O)C6O)C(C)(C)C5CCC43C)C2C1 (configuration not stated),+
CCN(CC)CCCCCCNc1cc(OC)cc2c(C)ccnc12,+
Fc1ccc2c(CCNCc3cccc(OCC(F)(F)C(F)F)c3)c[nH]c2c1,+
O=c1c2ccccc2n2c(-c3cccc(Cl)c3)nnc2n1Cc1ccc(F)cc1,n
Cc1coc2c1C(=O)C(=O)c1c-2ccc2c(C)cccc12,n
CCN(CC)c1ncccc1CNC(=O)Nc1cccc(OC)c1,n
CCCn1c(=O)c2ccc(C(=O)NCC(C)C)cc2n2c(SCC(=O)Nc3cccc(F)c3)nnc12,n
c1cn2cc(-c3ccc4cn[nH]c4c3)nc(Nc3ccc(N4CCOCC4)cc3)c2n1,+
CC(C)OCCCNc1nc2c(-c3ccc(Cl)cc3)nnn2c2ccccc12,n
CC(C)CCn1c(=O)c2ccc(C(=O)NC(C)C)cc2n2c(=O)n(CC(=O)Nc3cccc(F)c3)nc12,n
CNc1cc2c(Nc3cccc(Br)c3)ncnc2cn1,+
CN1CCN(CCNC(=O)c2cc3n(n2)CC(C)(C(=O)NC2CCCCC2)N(C)C3=O)CC1 (configuration not stated),n
SMILES,Methyltransferases
COc1cccc(OC)c1-c1nc(C(=O)N[C@@H](CC(C)C)C(=O)O)cn1-c1ccnc2cc(Cl)ccc12,n
CC(C)Oc1ccc(CN2C(=O)c3nc4ccccc4n3CC2(C)C(=O)NC2CCCCC2)cc1 (configuration not stated),n
CC1CCC(NC(=O)C2(C)Cn3c(nc4ccccc43)C(=O)N2CCc2ccc(Cl)cc2)CC1 (configuration not stated),n
Cn1c(=O)c2[nH]cnc2n(C)c1=O,n
CCc1ccc(C2c3cccn3-c3sc4c(c3CN2C(=O)Nc2cccc(OC)c2)CCCC4)cc1 (configuration not stated),n
COc1cc(CO)cc(OC)c1O[C@@H]1O[C@H](CO)[C@@H](O)[C@H](O)[C@H]1O,n
COc1ccc(-c2n[nH]n3c2nc(=O)c2ccc(C(=O)NCc4ccccc4F)cc23)cc1,n
Cc1cnc(-c2cccnc2)n1CC1CCN(S(=O)(=O)c2ccccc2)CC1,n
COc1ccc(CCNC(=O)c2cc3n(n2)CC(C)(C(=O)NC2CCCCC2)N(C)C3=O)cc1OC (configuration not stated),n
CCC(C)NC(=O)Cn1nc2n(Cc3ccccc3)c(=O)c3ccc(C(=O)NCC(C)C)cc3n2c1=O (configuration not stated),n
COc1ccc(-c2nnc3n(Cc4ccc(F)cc4)c(=O)c4ccccc4n23)c(O)c1,n
